# Source: ChEMBL document CHEMBL2218924, “A broad activity screen in support of a chemogenomic map for kinase signalling research and drug discovery” (Biochem J, 2013)
# Columns and labels:
# [1] = biological target: T1, Rhodopsin kinase GRK7 (Homo sapiens) (UniProt Q8WTQ7); conditions: at 10 µM
# T1 sequence (whole entry): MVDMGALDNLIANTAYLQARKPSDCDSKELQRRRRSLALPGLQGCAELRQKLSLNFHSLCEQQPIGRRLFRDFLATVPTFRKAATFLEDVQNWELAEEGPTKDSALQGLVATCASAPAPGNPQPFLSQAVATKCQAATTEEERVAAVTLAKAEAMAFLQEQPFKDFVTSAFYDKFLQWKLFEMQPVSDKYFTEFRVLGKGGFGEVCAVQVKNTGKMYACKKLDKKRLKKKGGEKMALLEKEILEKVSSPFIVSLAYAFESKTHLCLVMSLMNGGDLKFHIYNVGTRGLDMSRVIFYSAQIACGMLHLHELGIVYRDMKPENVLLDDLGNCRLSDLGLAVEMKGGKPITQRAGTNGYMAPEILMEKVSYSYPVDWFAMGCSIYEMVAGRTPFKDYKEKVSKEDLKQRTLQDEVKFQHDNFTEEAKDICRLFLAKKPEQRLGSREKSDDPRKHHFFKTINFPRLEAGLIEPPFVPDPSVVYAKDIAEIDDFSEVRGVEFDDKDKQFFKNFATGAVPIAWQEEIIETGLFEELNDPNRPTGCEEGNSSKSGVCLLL
# [2] = biological target: Homeodomain-interacting protein kinase 2 (Homo sapiens) (UniProt Q9H2X6); conditions: at 1 µM
# [3] = biological target: Homeodomain-interacting protein kinase 2 (Homo sapiens) (UniProt Q9H2X6); conditions: at 10 µM
# [4] = biological target: Glycogen synthase kinase-3 beta (Homo sapiens) (UniProt P49841); conditions: at 1 µM
# [5] = biological target: Glycogen synthase kinase-3 beta (Homo sapiens) (UniProt P49841); conditions: at 10 µM
# [6] = biological target: Homeodomain-interacting protein kinase 1 (Homo sapiens) (UniProt Q86Z02); conditions: at 10 µM
# [7] = biological target: Homeodomain-interacting protein kinase 1 (Homo sapiens) (UniProt Q86Z02); conditions: at 1 µM
# [8] = biological target: Homeodomain-interacting protein kinase 3 (Homo sapiens) (UniProt Q9H422); conditions: at 1 µM
# [9] = biological target: Glycogen synthase kinase-3 alpha (Homo sapiens) (UniProt P49840); conditions: at 1 µM
# [10] = biological target: Glycogen synthase kinase-3 alpha (Homo sapiens) (UniProt P49840); conditions: at 10 µM
# Glycogen synthase kinase-3 beta (Homo sapiens), sequence (P49841 whole entry, looked up): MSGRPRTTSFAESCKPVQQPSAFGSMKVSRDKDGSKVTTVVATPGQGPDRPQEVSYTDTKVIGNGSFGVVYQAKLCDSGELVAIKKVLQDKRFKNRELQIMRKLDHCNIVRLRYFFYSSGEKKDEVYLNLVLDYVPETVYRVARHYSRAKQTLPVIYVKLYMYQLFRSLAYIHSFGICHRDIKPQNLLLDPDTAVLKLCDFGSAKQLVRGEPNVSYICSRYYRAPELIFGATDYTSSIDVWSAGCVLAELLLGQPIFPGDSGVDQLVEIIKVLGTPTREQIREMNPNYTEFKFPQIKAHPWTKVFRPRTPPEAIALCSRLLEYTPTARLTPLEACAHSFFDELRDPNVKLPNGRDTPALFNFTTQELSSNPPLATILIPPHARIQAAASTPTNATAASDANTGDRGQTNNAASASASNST
# Homeodomain-interacting protein kinase 1 (Homo sapiens), sequence (Q86Z02 whole entry, looked up): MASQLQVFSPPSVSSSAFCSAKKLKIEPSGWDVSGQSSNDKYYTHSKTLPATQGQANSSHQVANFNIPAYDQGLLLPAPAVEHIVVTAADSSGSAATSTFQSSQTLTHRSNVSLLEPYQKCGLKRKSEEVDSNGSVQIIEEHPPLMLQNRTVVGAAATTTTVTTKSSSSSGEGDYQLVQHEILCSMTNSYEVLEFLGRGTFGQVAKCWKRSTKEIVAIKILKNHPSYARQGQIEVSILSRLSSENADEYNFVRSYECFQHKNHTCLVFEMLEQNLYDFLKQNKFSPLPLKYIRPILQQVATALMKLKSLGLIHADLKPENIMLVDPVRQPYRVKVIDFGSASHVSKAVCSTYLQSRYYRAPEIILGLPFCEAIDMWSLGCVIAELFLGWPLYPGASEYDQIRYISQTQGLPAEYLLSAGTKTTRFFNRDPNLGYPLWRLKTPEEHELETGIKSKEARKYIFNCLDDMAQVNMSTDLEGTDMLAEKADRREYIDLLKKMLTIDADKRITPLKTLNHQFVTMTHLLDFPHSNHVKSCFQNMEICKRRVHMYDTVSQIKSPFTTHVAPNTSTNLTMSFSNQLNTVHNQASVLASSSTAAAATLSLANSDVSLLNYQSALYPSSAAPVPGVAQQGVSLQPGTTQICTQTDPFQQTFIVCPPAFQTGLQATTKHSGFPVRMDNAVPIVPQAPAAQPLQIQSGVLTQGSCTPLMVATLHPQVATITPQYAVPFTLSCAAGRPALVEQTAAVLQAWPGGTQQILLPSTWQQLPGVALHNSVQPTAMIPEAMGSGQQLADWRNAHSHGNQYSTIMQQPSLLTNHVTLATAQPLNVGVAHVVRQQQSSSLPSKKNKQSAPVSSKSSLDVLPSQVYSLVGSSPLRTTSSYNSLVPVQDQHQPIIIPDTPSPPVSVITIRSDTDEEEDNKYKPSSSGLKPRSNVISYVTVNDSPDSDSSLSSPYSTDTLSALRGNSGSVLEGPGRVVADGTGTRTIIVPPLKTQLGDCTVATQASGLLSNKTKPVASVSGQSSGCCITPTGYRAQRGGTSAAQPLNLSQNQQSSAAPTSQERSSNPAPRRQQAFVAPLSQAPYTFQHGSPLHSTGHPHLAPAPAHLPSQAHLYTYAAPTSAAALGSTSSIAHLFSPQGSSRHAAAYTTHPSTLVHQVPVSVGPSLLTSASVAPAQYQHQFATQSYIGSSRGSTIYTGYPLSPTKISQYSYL
# Glycogen synthase kinase-3 alpha (Homo sapiens), sequence (P49840 2-483 limits assumed): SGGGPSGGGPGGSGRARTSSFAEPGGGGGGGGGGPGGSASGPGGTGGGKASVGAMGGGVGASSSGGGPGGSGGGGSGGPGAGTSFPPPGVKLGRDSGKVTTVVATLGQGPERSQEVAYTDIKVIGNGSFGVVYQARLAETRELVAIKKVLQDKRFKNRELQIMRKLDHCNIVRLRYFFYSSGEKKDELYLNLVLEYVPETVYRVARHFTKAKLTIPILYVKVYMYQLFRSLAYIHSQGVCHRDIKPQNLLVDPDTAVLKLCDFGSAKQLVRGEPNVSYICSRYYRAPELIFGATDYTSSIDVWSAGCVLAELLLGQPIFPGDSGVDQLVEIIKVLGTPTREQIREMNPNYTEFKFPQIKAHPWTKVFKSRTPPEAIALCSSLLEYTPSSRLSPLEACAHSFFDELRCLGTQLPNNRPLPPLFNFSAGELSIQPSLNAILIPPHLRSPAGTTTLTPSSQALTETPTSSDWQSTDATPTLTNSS
# Homeodomain-interacting protein kinase 3 (Homo sapiens), sequence (Q9H422 whole entry, looked up): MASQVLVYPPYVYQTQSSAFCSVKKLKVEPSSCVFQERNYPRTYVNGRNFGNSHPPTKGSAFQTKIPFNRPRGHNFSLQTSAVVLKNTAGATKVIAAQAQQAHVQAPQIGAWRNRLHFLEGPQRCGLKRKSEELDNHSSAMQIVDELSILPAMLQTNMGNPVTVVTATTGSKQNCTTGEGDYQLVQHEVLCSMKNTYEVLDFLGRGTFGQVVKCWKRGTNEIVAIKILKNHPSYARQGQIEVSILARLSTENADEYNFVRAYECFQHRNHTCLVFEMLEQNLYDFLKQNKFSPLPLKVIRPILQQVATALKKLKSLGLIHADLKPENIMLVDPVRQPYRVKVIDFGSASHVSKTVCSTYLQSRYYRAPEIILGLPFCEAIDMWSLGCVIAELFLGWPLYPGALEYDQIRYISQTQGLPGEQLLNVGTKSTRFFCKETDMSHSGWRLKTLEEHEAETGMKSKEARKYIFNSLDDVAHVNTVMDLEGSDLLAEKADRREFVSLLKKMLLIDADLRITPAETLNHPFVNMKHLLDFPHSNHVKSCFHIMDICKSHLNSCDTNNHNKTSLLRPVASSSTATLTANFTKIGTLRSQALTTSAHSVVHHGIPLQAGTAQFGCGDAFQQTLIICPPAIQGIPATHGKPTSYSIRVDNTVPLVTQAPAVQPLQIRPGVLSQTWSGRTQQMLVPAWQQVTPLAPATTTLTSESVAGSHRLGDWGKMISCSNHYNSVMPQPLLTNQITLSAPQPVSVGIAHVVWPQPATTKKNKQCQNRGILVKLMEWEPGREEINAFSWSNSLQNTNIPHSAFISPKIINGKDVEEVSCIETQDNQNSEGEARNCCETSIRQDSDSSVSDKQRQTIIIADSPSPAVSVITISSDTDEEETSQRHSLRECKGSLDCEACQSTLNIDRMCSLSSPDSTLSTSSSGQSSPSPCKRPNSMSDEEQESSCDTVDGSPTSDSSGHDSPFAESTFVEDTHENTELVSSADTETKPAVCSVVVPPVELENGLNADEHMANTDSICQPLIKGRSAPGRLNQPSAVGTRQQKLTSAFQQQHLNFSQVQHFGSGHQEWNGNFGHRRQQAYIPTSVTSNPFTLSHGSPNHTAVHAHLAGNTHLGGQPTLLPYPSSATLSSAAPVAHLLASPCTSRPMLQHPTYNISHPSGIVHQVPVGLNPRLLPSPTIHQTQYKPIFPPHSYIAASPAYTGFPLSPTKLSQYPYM
# Homeodomain-interacting protein kinase 2 (Homo sapiens), sequence (Q9H2X6 whole entry, looked up): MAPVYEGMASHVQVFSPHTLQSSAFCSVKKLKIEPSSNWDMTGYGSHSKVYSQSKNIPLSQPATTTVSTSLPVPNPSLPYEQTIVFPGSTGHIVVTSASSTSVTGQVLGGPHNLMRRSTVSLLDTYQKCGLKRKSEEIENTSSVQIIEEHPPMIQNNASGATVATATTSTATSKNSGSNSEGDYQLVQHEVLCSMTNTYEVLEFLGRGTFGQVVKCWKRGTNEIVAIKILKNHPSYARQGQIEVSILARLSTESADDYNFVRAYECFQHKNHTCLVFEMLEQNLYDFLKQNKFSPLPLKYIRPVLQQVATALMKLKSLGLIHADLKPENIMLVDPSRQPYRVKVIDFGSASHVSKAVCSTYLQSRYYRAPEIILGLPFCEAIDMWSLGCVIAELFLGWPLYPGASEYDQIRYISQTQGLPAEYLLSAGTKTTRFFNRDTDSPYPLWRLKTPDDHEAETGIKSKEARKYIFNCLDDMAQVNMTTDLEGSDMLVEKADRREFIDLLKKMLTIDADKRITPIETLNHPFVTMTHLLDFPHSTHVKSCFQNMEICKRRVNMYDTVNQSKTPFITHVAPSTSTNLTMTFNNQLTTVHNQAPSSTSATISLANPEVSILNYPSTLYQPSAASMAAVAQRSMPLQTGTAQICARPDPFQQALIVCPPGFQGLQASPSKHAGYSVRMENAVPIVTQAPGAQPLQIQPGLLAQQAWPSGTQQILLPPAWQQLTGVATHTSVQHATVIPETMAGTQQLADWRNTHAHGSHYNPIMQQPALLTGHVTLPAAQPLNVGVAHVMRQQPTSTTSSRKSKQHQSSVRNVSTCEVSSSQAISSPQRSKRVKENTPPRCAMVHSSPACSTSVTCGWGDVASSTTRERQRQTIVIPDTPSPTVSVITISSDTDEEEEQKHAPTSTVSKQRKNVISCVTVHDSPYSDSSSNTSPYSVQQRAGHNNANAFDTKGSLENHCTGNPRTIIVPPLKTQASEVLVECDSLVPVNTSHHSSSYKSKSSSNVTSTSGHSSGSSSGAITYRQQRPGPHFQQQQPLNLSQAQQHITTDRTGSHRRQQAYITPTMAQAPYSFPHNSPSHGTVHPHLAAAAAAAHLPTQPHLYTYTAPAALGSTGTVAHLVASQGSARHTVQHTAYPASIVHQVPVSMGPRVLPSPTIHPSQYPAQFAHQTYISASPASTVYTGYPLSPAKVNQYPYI
structure (smiles),measurement,setting,value
Cn1sc(=O)n(Cc2ccccc2)c1=O,residual activity,[1],77%
same,residual activity,[2],94%
same,residual activity,[3],94%
O=C1Cc2c([nH]c3ccc(Br)cc23)-c2ccccc2N1,residual activity,[4],8%
same,residual activity,[5],7%
same,residual activity,[6],90%
same,residual activity,[2],98%
same,residual activity,[3],64%
COc1ccc(Cl)cc1NC(=O)Nc1cc(C)nc2ccccc12,residual activity,[1],88%
same,residual activity,[7],97%
same,residual activity,[2],98%
same,residual activity,[3],87%
same,residual activity,[8],99%
Fc1ccc(-c2nc3n(c2-c2ccncc2)CCS3)cc1,residual activity,[9],88%
same,residual activity,[10],88%
same,residual activity,[3],91%
N#Cc1c(NC(=O)c2cccc3ccccc23)sc2c1CCCC2,residual activity,[9],84%
same,residual activity,[10],80%
same,residual activity,[5],100%
same,residual activity,[8],99%
O=c1c(-c2ccc(F)cc2)c(-c2ccncc2)[nH]n1-c1ccc(Cl)cc1,residual activity,[10],69%
same,residual activity,[4],102%
same,residual activity,[5],56%
same,residual activity,[3],99%
N#C/C(=C1/Nc2ccccc2S1)c1ccnc(NCCc2cccnc2)n1,residual activity,[9],1%
same,residual activity,[10],-1%
same,residual activity,[4],8%
same,residual activity,[5],1%
same,residual activity,[2],47%
same,residual activity,[3],6%
same,residual activity,[8],88%
Nc1ncnc2[nH]nc(Nc3ccc(F)cc3)c12,residual activity,[9],98%
same,residual activity,[10],90%
same,residual activity,[4],100%
same,residual activity,[5],93%
same,residual activity,[7],108%
same,residual activity,[6],96%
same,residual activity,[2],100%
same,residual activity,[3],92%
CC(C)N(CCC(=O)c1ccc2ccccc2c1)Cc1ccccc1,residual activity,[10],135%
same,residual activity,[8],86%
O=S(=O)(c1cccc2cnccc12)N1CCCNCC1,residual activity,[4],136%
CC(C)(C)c1nc2c3ccc(F)cc3c3c(=O)[nH]ccc3c2[nH]1,residual activity,[6],98%
same,residual activity,[2],65%
same,residual activity,[3],21%
same,residual activity,[8],79%
CSc1nc(-c2ccc(F)cc2)c(-c2ccnc(NC(C)c3ccccc3)c2)[nH]1 (stereo not given),residual activity,[10],96%
same,residual activity,[6],97%
same,residual activity,[3],86%
CCN(CC)CCNC(=O)c1c(C)[nH]c(/C=C2\C(=O)Nc3ccc(Cl)cc32)c1C,residual activity,[1],9%
same,residual activity,[7],32%
same,residual activity,[6],4%
same,residual activity,[2],6%
same,residual activity,[3],1%
same,residual activity,[8],9%
O=c1cc(N2CCNCC2)oc2c(-c3ccccc3)cccc12,residual activity,[1],84%
same,residual activity,[4],78%
same,residual activity,[5],84%
same,residual activity,[7],101%
same,residual activity,[6],96%
same,residual activity,[2],97%
same,residual activity,[3],90%
same,residual activity,[8],90%
Nc1n[nH]c2nc3ccccc3nc12,residual activity,[9],81%
same,residual activity,[10],50%
same,residual activity,[4],100%
same,residual activity,[5],80%
same,residual activity,[6],87%
same,residual activity,[2],98%
same,residual activity,[3],59%
O=C(Nc1ccc(Cl)cc1)c1ccccc1NCc1ccncc1,residual activity,[9],118%
same,residual activity,[10],130%
COc1ccc(CNC(=O)Nc2ncc([N+](=O)[O-])s2)cc1,residual activity,[4],28%
same,residual activity,[5],14%
COc1ccc(-c2cnc3c(-c4ccsc4)cnn3c2)cc1,residual activity,[4],87%
same,residual activity,[5],88%
same,residual activity,[2],93%
same,residual activity,[3],95%
NC(=O)c1ccc(-c2nc(-c3ccc4c(c3)OCCO4)c(-c3ccccn3)[nH]2)cc1,residual activity,[4],117%
same,residual activity,[5],98%
N#C/C(=C\c1ccc(O)c(O)c1)C(=O)NCc1ccccc1,residual activity,[2],101%
COc1cc2ncnc(Nc3cccc(Cl)c3)c2cc1OC,residual activity,[9],101%
same,residual activity,[10],121%
same,residual activity,[8],110%
NC(=O)c1cccc(-c2cc(Nc3ccc(OC(F)(F)F)cc3)ncn2)c1,residual activity,[9],98%
same,residual activity,[10],82%
same,residual activity,[5],64%
O=C1NC(=O)C(c2cn(CCCO)c3ncccc23)=C1c1cnccn1,residual activity,[9],6%
same,residual activity,[10],3%
same,residual activity,[4],34%
same,residual activity,[5],10%
same,residual activity,[7],93%
same,residual activity,[6],93%
same,residual activity,[2],56%
same,residual activity,[3],52%
NCCNc1ncc(C(N)=O)c(Nc2cccc(C(F)(F)F)c2)n1,residual activity,[5],26%
c1ccc(-c2cnc(Nc3ccc(OCCN4CCCC4)cc3)s2)cc1,residual activity,[9],109%
same,residual activity,[10],133%
same,residual activity,[2],67%
same,residual activity,[3],19%
same,residual activity,[8],78%
O=C1Cc2c([nH]c3ccc([N+](=O)[O-])cc23)-c2ccccc2N1,residual activity,[9],1%
same,residual activity,[10],2%
same,residual activity,[4],-1%
same,residual activity,[5],3%
same,residual activity,[7],109%
same,residual activity,[6],100%
CCOC(=O)c1c(C)[nH]c(/C=C2\C(=O)Nc3ccccc32)c1C,residual activity,[10],129%
same,residual activity,[4],99%
same,residual activity,[5],80%
CCN1/C(=C/C(C)=O)Sc2ccc(OC)cc21,residual activity,[10],34%
same,residual activity,[5],63%
same,residual activity,[8],82%
O=C1C(Cl)=C(N2C(=O)CCC2=O)C(=O)c2ccccc21,residual activity,[1],90%
same,residual activity,[4],120%
same,residual activity,[5],93%
same,residual activity,[6],89%
same,residual activity,[2],102%
same,residual activity,[3],92%
same,residual activity,[8],93%
COc1cc2nccc(Oc3ccc(NC(=O)Nc4cc(C)on4)c(Cl)c3)c2cc1OC,residual activity,[9],107%
same,residual activity,[10],123%
same,residual activity,[7],96%
same,residual activity,[6],106%
Nc1nccc(-c2c(-c3ccc(F)cc3)ncn2C2CCNCC2)n1,residual activity,[5],64%
same,residual activity,[6],82%
same,residual activity,[3],62%
COc1ccc(COc2ccc(Cc3cnc(N)nc3N)cc2OC)cc1,residual activity,[9],120%
same,residual activity,[10],119%
same,residual activity,[5],80%
